Source: PubChem
CHO-K1 Ca antag – M1 antagonist counterscreen hit in parental CHO-K1 cells. ATP-induced calcium, Fluo-8 fluorescence. inhibition, % at 3 µM. 360,000 compounds, 0.6% hits;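 active = inhibition above a per-plate cutoff, the plate's mean sample inhibition plus 3 SD, cut at about 24% in these data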;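 also: 0% = DMSO plus EC80 ATP and 100% = DMSO alone without ATP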
CHRM4 agonist – human M4 muscarinic receptor agonists, primary screen, CHO-K1 cells, Fluo-8 calcium fluorescence; AID 624127, 2012; activation, % at 3 µM; CHO-K1 hM4/Gqi5; vehicle 0%, full acetylcholine response 100%; 360,000 compounds, 0.14% hits; Muscarinic acetylcholine receptor M4 (Homo sapiens), P08173;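 active = activation above the run mean over all test wells plus 3 SD, cut at about 32% in these data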;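 also: peak over basal fluorescence ratio per well then scaled between controls; 0% = DMSO wells and 100% = acetylcholine at EC100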
Target sequence (P08173 whole entry, looked up): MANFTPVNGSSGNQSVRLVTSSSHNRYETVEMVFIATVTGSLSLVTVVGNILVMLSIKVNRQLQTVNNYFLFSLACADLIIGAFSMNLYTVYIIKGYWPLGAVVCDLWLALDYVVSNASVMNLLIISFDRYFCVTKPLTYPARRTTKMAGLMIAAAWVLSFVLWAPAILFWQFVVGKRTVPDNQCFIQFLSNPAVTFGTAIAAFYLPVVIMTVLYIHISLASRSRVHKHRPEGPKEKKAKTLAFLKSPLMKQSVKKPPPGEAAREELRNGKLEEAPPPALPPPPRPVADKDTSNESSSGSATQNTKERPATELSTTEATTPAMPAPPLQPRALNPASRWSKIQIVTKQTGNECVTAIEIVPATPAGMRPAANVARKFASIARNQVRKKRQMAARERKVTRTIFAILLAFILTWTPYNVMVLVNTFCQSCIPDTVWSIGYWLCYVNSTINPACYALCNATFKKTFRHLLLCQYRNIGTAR
M1 PAM parental – nonselective calcium activators in parental CHO-K1 cells, primary screen, counter-screen for M1 PAM project, cell-based, Fluo-8 calcium fluorescence, full deck, 1536-well | ATP EC20; 0% at ATP EC20, 100% at ATP max | activation, % at 3 µM | 360,000 compounds, 0.02% hits;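 active = activation above the run cutoff, the mean activation of all test compounds plus 3 SD, cut at about 40% in these data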;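 also: peak over basal fluorescence ratio in a 140 s read after ATP addition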
CHRM4 PAM – human M4 muscarinic receptor positive allosteric modulators, primary screen, CHO-K1 cells, Fluo-8 calcium fluorescence; Muscarinic acetylcholine receptor M4 (Homo sapiens), P08173; 360,000 compounds, 0.4% hits; activation, % at 3 µM; CHO-K1 hM4/Gqi5, ACh EC20; 0% = ACh EC20, 100% = maximal ACh;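 active = activation above its plate's cutoff, the mean activation of sample wells plus 3 SD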
M4 antag – human M4 muscarinic receptor antagonists, primary screen, CHO cells, Fluo-8 calcium fluorescence; CHO-hM4 cells, ACh EC80; AID 624125, 2012; 360,000 compounds, 0.73% hits; Muscarinic acetylcholine receptor M4 (Homo sapiens), P08173; inhibition, % at 3 µM;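 active = inhibition above its plate's cutoff, the mean inhibition of sample wells plus 3 SD, cut at about 27% in these data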;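 also: 0% = acetylcholine EC80 with DMSO and 100% = DMSO without agonist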
M1 ag parental – counter-screen for M1 agonists: effect in parental CHO-K1 cells; activation, % at 3 µM; Fluo-8 calcium fluorescence; scaled to maximal ATP response, vehicle zero; 360,000 compounds, 0.48% hits; AID 602248, 2012; in the data active = activation above about 15%;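 also: untransfected CHO-K1 host cells lacking M1 receptor as counterscreen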
Numbers without * were called inactive. The list is not random: actives were taken first. Their share in the collection is about 2%.

SMILES | CHO-K1 Ca antag | CHRM4 agonist | M1 PAM parental | CHRM4 PAM | M4 antag | M1 ag parental
Oc1ccccc1-c1nnc(COc2ccc(Cl)cc2Cl)o1 | 44* | 1 | -14 | 5 | -16 | -1
Cc1cc(=O)[nH]c2c1c(-c1ccccc1)nn2C | 7 | 0 | -23 | -16 | 100* | 0
Nc1c(C(=O)c2ccccc2)sc2nsc(SCCN3CCCC3)c12 | 10 | 15 | 8 | -17 | 17 | 16*
Cc1ccc(C(=O)c2sc3nc4c(cc3c2N)CCC4)cc1 | 2 | 1 | 5 | 21* | -6 | 0
Cc1ccc(NC(=O)CSc2nnc(N)s2)cc1S(=O)(=O)N1CCCCC1 | 2 | 2 | 6 | -2 | 1 | 3
O=C(Nc1ccc(OC(F)F)cc1)Nc1cccc(C(F)(F)F)c1 | 27* | 13 | -1 | -19 | 12 | 10
COc1ccc(C(O)P(=O)(O)CCc2ccccc2)cc1 (stereo not drawn) | 5 | 0 | 7 | 3 | 17 | 0
O=C(CN1CCN(S(=O)(=O)c2ccccc2C(F)(F)F)CC1)NCc1cccs1 | 13 | 2 | -9 | 2 | 0 | 0
Cc1cc(C)c(NC(=O)CNC(=O)CNC(=O)C2CCCCC2)c(C)c1 | -8 | 0 | 4 | 1 | -2 | 0
COCCNC(=O)C1(C)CCCN(C(=O)c2c(-c3ccccc3)noc2C)C1 (stereo not drawn) | 5 | 0 | -9 | -1 | -5 | 0
COc1cc(/C=C2\SC(=S)N(NC(=O)c3ccc(O)c(OC)c3)C2=O)ccc1O | 8 | 35* | 8 | -21 | 23 | 17*
CCOC(=O)N1CCC(NC2CCCCCCC2)CC1 | -4 | 1 | 1 | -26 | 47* | 2
Cc1onc(-c2c(F)cccc2Cl)c1C(=O)N1CCCc2ccccc21 | -7 | -1 | 20 | 7 | 3 | 2
CN(C)CCOc1cccc(Cl)c1 | -5 | 0 | 26 | 0 | -5 | 19*
CN(C)c1ccc(/C=C/C(=O)c2ccc(O)cc2)cc1 | 25* | 51* | -7 | -12 | 24 | 53*
Cc1c(C#N)c(O)n(CCO)c(=O)c1N=Nc1ccc2c(c1)COC2=O | -1 | 2 | -14 | -15 | 14 | 1
Cc1cc(S(=O)(=O)Nc2ccc(C(=O)NCCCN3CCOCC3)cc2)ccc1F | -8 | 1 | 16 | 10 | -16 | 2
CC1(C)Cc2c(sc(NC(=O)c3ccc(Br)o3)c2C#N)CO1 | 25* | 1 | -8 | 6 | 1 | 0
O=C(NC(=O)c1ccccc1)Nc1ccccc1 | 17 | 20 | -4 | -7 | 12 | 7
CCCc1cc(N2CCCC(C(=O)NCc3ccc4c(c3)OCO4)C2)n2ncnc2n1 (stereo not drawn) | 4 | -3 | -1 | 12 | -1 | 0
Cc1csc2ncnc(N3CCN(S(=O)(=O)c4cccc(C(F)(F)F)c4)CC3)c12 | 26* | 14 | -11 | -13 | 26 | 11
O=C(O)c1ccc(-n2c(=O)c3ccccc3c3ccccc3c2=O)cc1 | 31* | -1 | -16 | -4 | 6 | 0
CCC(=O)OCCNc1cc(Sc2nc3ccccc3[nH]2)c2nonc2c1[N+](=O)[O-] | 5 | 3 | 18 | -10 | 54* | -1
COCCNC(=O)c1ccc(CN2CCC(Cc3ccccc3)CC2)cc1 | -9 | 0 | 10 | -14 | 12 | 0
Clc1ccc(Nc2ccc(NCc3ccccc3)nn2)cc1 | -1 | 50* | 10 | -31 | 14 | 8
SMILES | CHO-K1 Ca antag | CHRM4 agonist | M1 PAM parental | CHRM4 PAM | M4 antag | M1 ag parental
Cc1cc(C)c(OCCNCc2ccccc2)c(C)c1 | -8 | 6 | 23 | 2 | -4 | 20*
CCOc1ccsc1C(=O)NNC(=O)c1ccco1 | -11 | 1 | 11 | 8 | -8 | 2
O=C(CCn1cccc1)NCc1ccc2c(c1)OCO2 | 27* | 0 | -5 | 1 | 10 | 0
Cc1nn(Cc2cccc(C(=O)NC(C)c3ccc(C(C)(C)C)cc3)c2)c(C)c1[N+](=O)[O-] (stereo not drawn) | -4 | 0 | 10 | -30 | 19 | 2
CCCCNC(=O)C1(C)CCN1C(=O)Cc1ccc(OC)cc1 (stereo not drawn) | -10 | 1 | 16 | 3 | -4 | 1
C(#CCN1CCOCC1)COCCOC(c1ccccc1)c1ccccc1 | -12 | -1 | 14 | 4 | -5 | 1
COc1ccc(NCC(=O)N/N=C/C=C\c2ccccc2)cc1 | -4 | 1 | 14 | -1 | 1 | 0
CCN(CC)c1ccc(/C=C2\C(=O)c3ccc(C(=O)O)cc3C2=O)cc1 | 22 | 20 | -7 | -11 | 32* | 38*
Cc1cc(C)c2c(N)c(C(=O)c3ccc(Cl)c(Cl)c3)sc2n1 | 1 | 1 | 6 | 6 | 3 | -1
Nc1ccc(O)cc1C(=O)OCC(=O)c1ccc(C2CCCCC2)cc1 | -4 | 2 | 27 | -2 | 5 | 1
O=C(Cn1cnc2c(cnn2-c2ccc(Cl)cc2)c1=O)NCC1CCCO1 (stereo not drawn) | 1 | 1 | 6 | -3 | 2 | 0
COc1ccc(CN(C(=O)Cc2c[nH]c3ccccc23)C(C(=O)NC2CCCCC2)c2ccc(C)o2)cc1 (stereo not drawn) | -1 | 0 | 5 | -12 | 2 | 2
CC1CSC(N(C(=O)c2ccc(S(C)(=O)=O)cc2)c2ccc(Cl)cc2)=N1 (stereo not drawn) | -4 | 3 | 9 | 0 | -3 | 16*
COc1ccc(C2CC3(CC(C)(C)NC(SC)=N3)Oc3cc(O)cc(C)c32)cc1 (stereo not drawn) | -7 | 49* | 13 | -8 | -7 | 12
COc1ccc(-c2csc(C(C)(O)c3cccc(F)c3)n2)cc1 (stereo not drawn) | -13 | 4 | 13 | -11 | 37* | 0
CC(C)(C)NS(=O)(=O)c1cc(C(=O)Nc2sccc2C#N)ccc1Cl | 2 | 9 | 3 | -6 | 4 | 23*
O=C(COc1ccc2c(-c3ccccc3)cc(=O)oc2c1)Nc1ccc(CN2CCOCC2)cc1 | -12 | 7 | 11 | -8 | -1 | 4
Cc1c(Cl)cccc1NC(=S)NCCC(c1ccccc1)c1ccccc1 | 24* | 6 | -5 | -12 | -2 | 1
O=C(Nc1ccccc1-c1ccccc1)C1CCCCC1 | -13 | 6 | 19 | -3 | -14 | 3
